FLuc modulator: counter-screen for miR-21 project: firefly luciferase inhibitors or activators. purified FLuc, Km substrates, luminescence inhibition. P08659. AID 588342. actives 6.9% (n = 360,000). Potency, µM (series often up to 57.5 µM), for inactives: top-dose activity change, negative = inhibition, most hits filed as inhibitors;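 further: plate controls were vehicle for no effect and reference inhibitor for full effect; nearly all actives have a fitted effect of over 55% in size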
Target sequence (P08659 whole entry, looked up): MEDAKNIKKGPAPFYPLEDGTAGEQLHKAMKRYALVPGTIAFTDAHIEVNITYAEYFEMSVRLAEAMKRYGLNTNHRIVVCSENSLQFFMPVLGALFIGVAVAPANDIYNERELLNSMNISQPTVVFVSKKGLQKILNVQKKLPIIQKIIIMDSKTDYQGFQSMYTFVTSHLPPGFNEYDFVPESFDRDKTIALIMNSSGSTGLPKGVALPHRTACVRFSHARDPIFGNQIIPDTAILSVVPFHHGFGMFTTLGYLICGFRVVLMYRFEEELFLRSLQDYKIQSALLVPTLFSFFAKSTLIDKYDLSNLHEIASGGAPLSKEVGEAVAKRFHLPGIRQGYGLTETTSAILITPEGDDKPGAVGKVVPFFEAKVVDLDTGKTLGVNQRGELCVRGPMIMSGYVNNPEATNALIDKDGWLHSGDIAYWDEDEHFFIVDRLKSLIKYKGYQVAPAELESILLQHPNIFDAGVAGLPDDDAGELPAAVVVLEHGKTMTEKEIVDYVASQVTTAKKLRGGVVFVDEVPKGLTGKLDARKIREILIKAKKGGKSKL
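Purified P. pyralis luciferase (10nM final) with 10uM D-luciferin and 10uM ATP (Km levels) in 50mM Tris acetate pH 7.5, 10mM Mg acetate, 0.01% Tween-20, 0.05% BSA; qHTS 6-point titration, ~60 µM downward; luminescence read.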
NPC1 promoter act: activators of NPC1 promoter | Potency, µM (top dose mostly 9.22 µM), for inactives: top-dose activation, hits mostly activators | actives 2.4% (n = 320,000) | AID 485313 | Huh7 NPC1 promoter luciferase reporter, 24 h; further: % of control where 0% means no effect; nearly all actives have a fitted effect of over 60% in size
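Quantitative HTS used a cell-based reporter: Huh7 cells stably bearing the NPC1 promoter upstream of luciferase were treated with compounds for 24 h, and promoter activation was read as luminescence.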
Rab9 prom act: Rab9 promoter activation | Huh7 Rab9 promoter-luciferase reporter, luminescence, 24 h | Potency, µM (top dose mostly 9.22 µM), without a hit: at the top dose activation, negative = inhibition, usual class: activators | actives 2.8% (n = 320,000) | AID 485297; further: % of control where 0% means no effect; nearly all actives have a fitted effect of over 60% in size
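Luminescence from Amplite-detected luciferase (10 minutes, ambient) reports Rab9 promoter activation. Before that, stable Rab9-luciferase Huh7 cells (1500/well, reduced-serum OP-MEM I plus 10% FBS) were exposed to compound for 24 hours at 37C.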
ELG1 DNA repair: ELG1-dependent DNA repair inhibition. HEK293T ELG1-luciferase reporter, luminescence, 16 h; DNA damage induced by 5-fluorouridine. Potency, µM (top dose mostly 46.1 µM), for the others: top-dose activity change, negative = inhibition, usual class: inhibitors. actives 2.3% (n = 330,000); further: on the % scale 0 is the no-effect control and ±100 the full control effect; nearly all actives have a fitted effect of over 55% in size
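In this reporter screen, reduction of luminescence relative to DMSO vehicle indicated activity. Compounds and 5-fluorouridine were added together to 2,000 cells per well, incubated for 16 hr at 37 °C, then developed with ONE-Glo.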
SMN2 splice enh: SMN2 splice variant enhancement | actives 2.8% (n = 210,000) | Potency, µM (top dose mostly 46.1 µM), inactives show top-dose activity change, positive = activation, usual class: activators | AID 1458 | HEK293 SMN2-luciferase splicing reporter, luminescence, 30-36 h; further: % of control where 0% means no effect; nearly all actives have a fitted effect of over 55% in size
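HEK293 cells carry an SMN2 […]–luciferase reporter in which exon 7 inclusion puts luciferase in frame. Cells were plated 10-12 h before compound addition, then incubated 30-36 h at 37C. ONE-Glo luminescence was read; sodium butyrate at 4.5 mM final served as control.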
ELG1 genotox: induces genotoxicity in HEK293T cells with luciferase-tagged ELG1; HEK293T ELG1-luciferase reporter, luminescence, 16 h; Potency, µM (highest dose often 46 µM), inactives show at the top dose activity change, positive = activation, hits mostly activators; actives 1.3% (n = 330,000); AID 504466; further: % of control where 0% means no effect; nearly all actives have a fitted effect of over 60% in size
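ELG1-luciferase HEK293T cells, 2,000/well; compound pinned in; 16 hr, 37 °C, 5% CO2; ONE-Glo, 30 min RT; luminescence on CCD imager.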
The depositor's hits bear a star; ? = inconclusive; · = not tested or not shown; [ ] = dose if it differs, or a comment. Most compounds without a hit are left out; they make up all but 9.2% or so of the library. The call rests on the fitted dose curve; in most records, active means well fitted curve in the direction sought with a large enough effect; inconclusive means small, poorly fitted or top-dose-only effect, or another doubt; inactive means no such curve, though single readings can be large; an effect the other way counts as inactive or inconclusive. Potency means the concentration at half of the fitted maximal effect.

SMILES	FLuc modulator	NPC1 promoter act	Rab9 prom act	ELG1 DNA repair	SMN2 splice enh	ELG1 genotox
O=C(COc1ccc(-c2ccccc2)cc1)Nc1cccnc1	5.36µM*	-11.5%	-3.2%	?	·	16.6%
Cc1ccc(C(=O)Nc2nc(=O)n(C(=O)C3CC3)s2)cc1	19µM*	1.1%	-6.2%	-2.0%	19.2%	-0.5%
Nc1ccccc1-c1ccccc1N	-0.9%	5.3%	-9.4%	13.3%	·	-0.2%
C=CCc1cccc(/C=N/NC(=O)c2ccccc2OC)c1O	13.5µM*	24.4%	-2.9%	?	-102.4%	?
O=C(CSc1nnc(Cn2nnc3ccccc32)o1)N(Cc1ccc(F)cc1)c1ccccc1	6.8%	-24.1%	-19.3%	-1.0%	·	-4.3%
NS(=O)(=O)c1ccc(CCNc2nccn(-c3cccc(C(F)(F)F)c3)c2=O)cc1	-5.6%	·	·	·	·	·
COc1ccc(-n2c(-c3ccc(Br)cc3)c[n+]3c2CCc2ccccc2-3)cc1	5.0%	-16.0%	-23.8%	?	-72.4%	-7.5%
Cc1cc(CCCCCCCCc2cc(C)cc(=O)o2)oc(=O)c1	2.2%	-0.4%	2.5%	-8.0%	-43.6%	-1.5%
Cc1ccc2c(CNCc3ccccc3)cc(=O)oc2c1	-3.3%	-30.9%	-21.7%	?	·	-12.1%
COc1ccc(Cl)cc1NC(=O)C[n+]1cccc(C)c1	-2.4%	-3.3%	-1.0%[1.84 µM]	?	·	-2.9%
CCC(C)NC(=O)c1ccc2c(Cl)c3c(nc2c1)CCC3 (stereo not drawn)	4.78µM*	2.82µM*	2.51µM*	?	·	?
CCc1ccc(NC(=O)/C(C#N)=C/c2cc3ccc(C)cc3nc2N2CCOCC2)cc1	-1.3%	-2.2%	-6.1%	-13.2%	-28.1%	5.8%
COc1ccc(/C=N/N=C(\N)c2nonc2N)cc1	2.13µM*	0.631µM*	0.398µM*	?	4.47µM*	0.731µM*
O=C(Nc1ccc(S(=O)(=O)N2CCc3ccccc32)cc1)c1ccco1	0.4%	-0.9%	-3.6%	20.6µM*	-23.7%	-10.0%
Cc1cnc(NC(=O)c2ccc3ncsc3c2)s1	3.01µM*	1.26µM*	0.708µM*	?	·	?
Cc1oc(-c2ccc(Cl)cc2)nc1CS(=O)CC(=O)NCCc1ccccc1 (stereo not drawn)	-15.1%	·	·	·	·	·
CCCc1c(C)c2ccc(OCC(C)=O)cc2oc1=O	?	?	?	?	22.6%	?
CCCn1c(N)c(C(=O)CSc2nc3ccccc3s2)c(=O)[nH]c1=O	-3.2%	8.7%	15.7%	?	12.6µM*	-12.3%
O=C(NC(=S)Nc1ccc(N2CCCCC2)cc1)c1cccs1	5.36µM*	1.26µM*	2.24µM*	?	-1.4%	2.91µM*
COCc1cc(C)nc2sc(C(=O)Nc3nccs3)c(N)c12	16.9µM*	?	?	?	11.6%	18.8%
N/C(=N\OC(=O)c1ccco1)c1cccc([N+](=O)[O-])c1	23.9µM*	20.9%	16.6%	?	·	?
O=S(=O)(Nc1ccc(O)c2ccccc12)c1cccs1	-19.5%	-6.1%	17.8%	9.2µM*	·	-32.1%
Cc1ccc(-c2nnc(-c3ccc(Br)cc3)o2)o1	3.01µM*	?	3.16µM*	?	12.6µM*	?
Cc1ccc(S(=O)(=O)NCC(=O)OCC(=O)N(CCC#N)c2ccccc2)cc1	·	·	·	7.3%	·	2.7%
COc1cccc(/C=N/Nc2nnc(C)n2N)c1O	-12.9%	9.2%	8.4%	-3.1%	·	-4.1%
SMILES	FLuc modulator	NPC1 promoter act	Rab9 prom act	ELG1 DNA repair	SMN2 splice enh	ELG1 genotox
COc1cccc(C2CC(=O)Nc3cc(OC)c(OC)c(OC)c32)c1OC(C)C (stereo not drawn)	-0.4%	·	·	·	17.8µM*	·
Cc1ccc(-c2nnc(NC(=O)c3ccco3)s2)cc1	1.51µM*	2.24µM*	2.24µM*	?	·	4.61µM*
CCN1CCN(C(=O)/C(=C/c2ccco2)NC(=O)c2ccccc2)CC1	-1.5%	2.2%	0.9%	-4.6%	·	0.4%
Cc1ccccc1CSc1nc2cccnc2n1Cc1ccc(C(=O)NC2CC2)cc1	6.01µM*	·	·	·	·	·
O=C(Cc1ccccc1)NCC(=O)N1CCN(c2ccccc2)CC1	2.0%	3.7%	-10.0%	?	·	0.1%
CC(C)N=C1NN=C(c2ccc(Cl)c(Cl)c2)CS1	3.38µM*	1.41µM*	0.355µM*	?	5.01µM*	2.06µM*
COc1ccc(C(=O)c2coc3ccc(OC(C)=O)cc23)cc1	9.53µM*	?	15.3%	?	·	?
Oc1ccc(-c2cc(-c3ccc(O)cc3)nc(-c3ccccc3)n2)cc1	-13.5%	-2.6%	-8.3%	0.0%	·	3.5%
C[C@]12CC[C@H](O)CC1=CC[C@H]1[C@@H]2CC[C@@]2(C)C(N(CCO)CCO)CC[C@@H]12 (stereo partly drawn)	·	·	·	·	-2.1%[9.22 µM]	·
Cn1cccc1C(=O)OCC(=O)NC(=O)c1ccc(Cl)cc1	·	·	·	2.6%	·	1.1%
Nc1ccccc1C(=O)NCc1ccc(F)cc1	-1.0%	0.4%	-1.5%	7.9%	1.3%	2.7%
COc1ccccc1-c1cc(C(=O)NCc2cccs2)no1	19µM*	13.0%	-4.6%	?	-2.8%	5.7%
COc1ccc2c(Sc3ccc(C)cc3)c(C(=O)NCc3ccc(F)cc3)[nH]c2c1	10.0%	·	·	·	·	·
Cc1ccc(N=Nc2c(O)ccc3n[nH]nc23)cc1	10.7µM*	1.58µM*	?	?	·	?
NC(=O)c1cc(Cc2ccccc2)sc1NC(=O)c1ccco1	9.53µM*	3.55µM*	4.47µM*	?	15.8µM*	?
CCN(CC)CCNC(=O)c1cc2c(=O)n(C)c3cc(Cl)ccc3c2s1	-3.2%	·	·	·	11.1%	·
Cc1nc2cc(-c3cccc(Cl)c3)nn2c(N2CCN(C(=O)c3ccco3)CC2)c1C	16.9µM*	-2.2%	2.5%	?	-4.6%	-0.5%
Cc1oc(-c2cc(F)ccc2F)nc1CN1CCN(c2ncnc3ccccc23)CC1	26.9µM*	6.3%	-0.4%	?	·	-8.5%
O=C(CSc1ccc2nnc(CCNC(=O)c3ccc(F)cc3)n2n1)NCC1CCCO1 (stereo not drawn)	0.3%	-2.3%	-0.3%	-0.9%	·	2.1%
CCc1ccccc1OCC(=O)Nc1cccc(S(=O)(=O)N2CCCC2)c1	-13.2%	1.7%	1.6%	-27.8%	·	-6.8%

Screening data (PubChem)
